PubChem BioAssay AID1645838 (ICCB-Longwood Screening Facility, Harvard Medical School, 2021)
Values joined by “and” are separate entries in the source; they are usually repeats but may differ in a detail not shown here. Equal entries are not always repeated. Out of some 2,000 compounds screened, about 100 (5%) were called active. No stated cut-off is given here; in the data, active means z-score above about 2; inactive means the rest. This excerpt belongs to a sample that is enriched for actives. Some structures have more than one record in an assay (separate samples or runs), and their calls can disagree.

Experiment: modulators of mitochondrial supercomplex assembly, cell-based, luminescence, Hoechst nuclei count (AID 1645838);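 further: control cybrid cells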
Settings: Cells, luminescence/Hoechst cell count ratio, supercomplex reporter; for z-score: stronger effect = higher value; for cell count: measured here: cell number, Hoechst nuclei count; for outcome: library stock 10 mM
[1] = library stock concentration (final well concentration not given) 46 uM
[2] = library stock concentration (final well concentration not given) 278 uM
[3] = library stock concentration (final well concentration not given) 1.67 mM
[4] = library stock concentration (final well concentration not given) 80 uM
[5] = library stock concentration (final well concentration not given) 400 uM
[6] = library stock concentration (final well concentration not given) 2 mM
[7] = library stock concentration (final well concentration not given) 10 mM

CCCCCCCCCCCCCCCC(=O)NC[C@@H](C)O
z-score: -0.297 (inactive) | cell count: 5690

CCCCC/C=C\C=C1\C(=O)CC[C@@H]1C/C=C\CCCC(=O)O
z-score: -0.163 (inactive) | cell count: 5580

COc1ccc(C(=O)CC2(O)C(=O)Nc3c(Cl)ccc(Cl)c32)cc1 (configuration not stated)
outcome: inactive; censored for cell count | z-score [1]: -0.53 (inactive) | z-score [2]: 0.329 (inactive) | z-score [3]: 3.41 (active) | cell count [1]: 7260 | cell count [2]: 5870 | cell count [3]: 2920

COc1ccc(C(=O)O)cc1
z-score [4]: -0.451 (inactive) | z-score [5]: -0.128 (inactive) | z-score [6]: -0.287 (inactive) | z-score [7]: -0.368 (inactive) | cell count [4]: 6090 | cell count [5]: 5780 | cell count [6]: 5670 | cell count [7]: 5840

COc1ccc(C(=O)C(=O)c2ccc(OC)cc2)cc1
z-score [4]: -0.606 (inactive) | z-score [5]: -0.661 (inactive) | z-score [6]: -0.561 (inactive) | z-score [7]: -0.758 (inactive) | cell count [4]: 5520 | cell count [5]: 5760 | cell count [6]: 5480 | cell count [7]: 5880

CCCCCCCCCCCCC(O)C(=O)O (configuration not stated)
z-score: -0.554 (inactive) | cell count: 5820

CCCCC[C@@H](O)/C=C/[C@@H]1[C@@H](C/C=C\CCCC(=O)O)[C@@H](O)C[C@H]1O
z-score: -0.443 (inactive) | cell count: 5100

CCCCC[C@H](O)CC[C@H]1[C@H](O)CC(=O)[C@@H]1CCCCCCC(=O)O
z-score: 0.391 (inactive) | cell count: 5410

CCCCC[C@H](O)/C=C/[C@H]1C(=O)C=C[C@@H]1C/C=C\CCCC(=O)O
z-score: -0.0566 (inactive) | cell count: 4900

NCCCCN(Cc1nc2ccccc2[nH]1)C1CCCc2cccnc21 (configuration not stated)
z-score [4]: -0.0283 (inactive) | z-score [5]: 0.157 (inactive) | z-score [6]: 0.36 (inactive) | z-score [7]: 2.01 (active) | cell count [4]: 5890 | cell count [5]: 5860 | cell count [6]: 5630 | cell count [7]: 3290

CCCCC[C@@](C)(O)/C=C/[C@@H]1[C@@H](C/C=C\CCCC(=O)OC)[C@@H](O)C[C@H]1O
z-score: -0.104 (inactive) | cell count: 5030

CCCCC[C@H](O)/C=C/[C@@H]1c2cc(CCCCC(=O)O)n(-c3ccccc3)c2C[C@H]1O
z-score: -1.31 (inactive) | cell count: 6120

COc1cc(OC)c(NC(=O)Nc2cc(C)on2)cc1Cl
z-score [4]: -0.669 (inactive) | z-score [5]: -0.368 (inactive) | z-score [6]: -0.584 (inactive) | z-score [7]: -0.574 (inactive) | cell count [4]: 6520 | cell count [5]: 5740 | cell count [6]: 6660 | cell count [7]: 5990

COc1cc2nccc(Oc3ccc(NC(=O)Nc4cc(C)on4)c(Cl)c3)c2cc1OC
outcome: inactive; censored for cell count | z-score [4]: -0.536 (inactive) and -0.288 (inactive) | z-score [5]: -0.724 (inactive) and -0.129 (inactive) | z-score [6]: -1.01 (inactive) and -0.967 (inactive) | z-score [7]: 5.93 (active) | cell count [4]: 4520 and 5260 | cell count [5]: 4890 and 4760 | cell count [6]: 4710 and 4870 | cell count [7]: 1710

COC(=O)C(CCSC)NC(=O)c1ccc(NCC(N)CS)cc1-c1ccccc1 (configuration not stated)
z-score [4]: -0.72 (inactive) | z-score [5]: -0.795 (inactive) | z-score [6]: -0.715 (inactive) | z-score [7]: -1.02 (inactive) | cell count [4]: 6120 | cell count [5]: 6350 | cell count [6]: 6090 | cell count [7]: 5780

COc1ccc2c(c1)CN(C)CCS2
z-score [4]: -0.906 (inactive) | z-score [5]: -0.795 (inactive) | z-score [6]: -1.04 (inactive) | z-score [7]: -1.49 (inactive) | cell count [4]: 6210 | cell count [5]: 6190 | cell count [6]: 6290 | cell count [7]: 6260

CCCCC[C@H](O)/C=C/[C@H]1C(=O)C[C@H](O)[C@@H]1C/C=C\CCCC(=O)NC(CO)CO
z-score: 1.15 (inactive) | cell count: 4420

CCCCC/C=C\C/C=C\C/C=C\C/C=C\CCCC(=O)NC[C@]1(C)CCC[C@]2(C)c3ccc(C(C)C)cc3CC[C@@H]12
z-score: -0.12 (inactive) | cell count: 4820

CCC(C)(C)C(=O)OC1CC(C)C=C2C=CC(C)C(CCC3CC(O)CC(=O)O3)[C@H]21 (some centres not stated)
z-score [4]: -0.332 (inactive) | z-score [5]: -0.176 (inactive) | z-score [6]: -0.124 (inactive) | z-score [7]: 3.34 (active) | cell count [4]: 6550 | cell count [5]: 6140 | cell count [6]: 6050 | cell count [7]: 2650

CCCCCCNC(=O)Nc1ccc(S(=O)(=O)Nc2ccc(CCNCC(O)COc3ccc(O)cc3)cc2)cc1 (configuration not stated)
z-score [4]: -0.212 (inactive) | z-score [5]: 0.0631 (inactive) | z-score [6]: -0.344 (inactive) | z-score [7]: 0.114 (inactive) | cell count [4]: 5240 | cell count [5]: 4980 | cell count [6]: 5190 | cell count [7]: 4950

N#Cc1cccc(C#N)c1-c1nc2c3ccccc3c3cc(Cl)ccc3c2[nH]1
z-score [1]: -0.238 (inactive) | z-score [2]: -0.156 (inactive) | z-score [3]: -0.196 (inactive) | z-score [7]: 0.519 (inactive) | cell count [1]: 6980 | cell count [2]: 6500 | cell count [3]: 7350 | cell count [7]: 6120

CCOc1ccc(-n2c(C(C)N(Cc3cccnc3)C(=O)Cc3ccc(OC(F)(F)F)cc3)nc3ncccc3c2=O)cc1 (configuration not stated)
z-score [4]: 0.00539 (inactive) | z-score [5]: 0.51 (inactive) | z-score [6]: -0.332 (inactive) | z-score [7]: -0.306 (inactive) | cell count [4]: 4950 | cell count [5]: 4820 | cell count [6]: 4910 | cell count [7]: 4660

COc1ccccc1Oc1ccc(N(Cc2cccnc2)S(=O)(=O)CC(F)(F)F)cc1
z-score [1]: 0.268 (inactive) | z-score [2]: -0.0606 (inactive) | z-score [3]: 2 (active) | z-score [7]: 0.543 (inactive) | cell count [1]: 6460 | cell count [2]: 6750 | cell count [3]: 6250 | cell count [7]: 5860

CCOc1ccc(-n2c(C(C)N(Cc3cccnc3)C(=O)Cc3ccc(F)c(C(F)(F)F)c3)nc3ncccc3c2=O)cc1 (configuration not stated)
z-score [4]: -0.219 (inactive) | z-score [5]: -0.0969 (inactive) | z-score [6]: 0.0541 (inactive) | z-score [7]: -0.0286 (inactive) | cell count [4]: 5590 | cell count [5]: 5490 | cell count [6]: 5970 | cell count [7]: 4780

CCCCCCCCCCCCCCCCC/C=C/C(=O)O
z-score: 0.212 (inactive) | cell count: 4980

Cc1nc(Nc2ncc(C(=O)Nc3c(C)cccc3Cl)s2)cc(N2CCN(CCO)CC2)n1
outcome: inactive; censored for cell count | z-score [1]: -0.0819 (inactive) | z-score [4]: 3.96 (active) | z-score [2]: 0.412 (inactive) | z-score [5]: 5.15 (active) | z-score [3]: 3.64 (active) | z-score [6]: 6.64 (active) | z-score [7]: 3.97 (active) | cell count [1]: 4850 | cell count [4]: 2250 | cell count [2]: 4290 | cell count [5]: 1990 | cell count [3]: 2120 | cell count [6]: 1770 | cell count [7]: 1700

CCCCC[C@@H](O)/C=C/[C@H]1[C@H](C/C=C\CCCC(=O)O)C(=O)C[C@@H]1O
z-score: -0.0856 (inactive) | cell count: 5040

CCC(=O)NCC1CC1c1cccc2c1CCO2 (configuration not stated)
z-score [1]: 0.0958 (inactive) | z-score [2]: 0.113 (inactive) | z-score [3]: -0.0496 (inactive) | z-score [7]: -0.0795 (inactive) | cell count [1]: 6660 | cell count [2]: 6440 | cell count [3]: 7030 | cell count [7]: 7060

O=c1cc(N2CCOCC2)oc2c1ccc1ccccc12
z-score [1]: -0.263 (inactive) | z-score [2]: 0.075 (inactive) | z-score [3]: 0.0237 (inactive) | z-score [7]: -0.121 (inactive) | cell count [1]: 6320 | cell count [2]: 6310 | cell count [3]: 6270 | cell count [7]: 6380

O=c1cc(N2CCOCC2)oc2c(-c3ccccc3)cccc12
z-score: 0.00801 (inactive) | cell count: 5270

O=c1cc(N2CCOCC2)oc2c(-c3cccc4c3sc3ccccc34)cccc12
z-score [4]: -0.493 (inactive) and 0.0213 (inactive) | z-score [5]: -0.14 (inactive) and 0.291 (inactive) | z-score [6]: 1.89 (inactive) and 3.23 (active) | z-score [7]: 0.374 (inactive) and 11.4 (active) | cell count [4]: 4940 and 6230 | cell count [5]: 4400 and 5530 | cell count [6]: 3070 and 3850 | cell count [7]: 4020 and 1970
